Assay [1] concerns the target Transcriptional activator Myb (Homo sapiens) (UniProt P10242). Nature of the assay: ATG_Myb_CIS: Attagene CIS-FACTORIAL HepG2 Assay for human Myeloblastosis (Myb) Proto-Oncogene Transcription Factor (AID 2282986). Conditions: HepG2 Attagene CIS-FACTORIAL Myb reporter transcription; actives raise or lower the signal. A digest of the protocol:
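Endogenous transcription factor activity at a Myb-responsive cis element is reported in human liver HepG2 cells after 24 h chemical treatment. Reporter mRNA is detected by RT-PCR and capillary electrophoresis fluorescence, with DMSO as baseline.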

Assay [2] addresses Nuclear respiratory factor 1 (Homo sapiens) (UniProt Q16656). Nature of the assay: ATG_NRF1_CIS: Attagene CIS-FACTORIAL HepG2 Assay for human Nuclear Respiratory Factor 1 (NRF1) Orphan Gene (AID 2282987). Conditions: HepG2 NRF1 cis-element reporter, Attagene multiplex; actives raise or lower the signal. An outline of the steps: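 Human hepatoma HepG2 cells carrying transfected promoter-regulated reporter units were incubated with test chemicals for 24 h. Reporter transcripts were measured by RT-PCR plus capillary electrophoresis, and endpoints derived by bidirectional fitting with DMSO as baseline.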

A short description of assay [3]: ATG_NFI_CIS: Attagene CIS-FACTORIAL HepG2 Assay for human Nuclear Factor I (NFI) (AID 2282989). Conditions: HepG2 cis-regulatory reporter, NFI response element transcription; actives raise or lower the signal. A digest of the protocol:
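HepG2, transient MRTU, 24 h exposure; RNA→cDNA→PCR→FAM label→HpaI→CE fluorescence. Bidirectional fit, DMSO = baseline.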

The nature of assay [4]: ATG_NF_kB_CIS: Attagene CIS-FACTORIAL HepG2 Assay for human Nuclear Factor Kappa B (NF-kB) (AID 2282991). Conditions: HepG2 Attagene cis-factorial NF-kB reporter mRNA; actives raise or lower the signal. An outline of the steps: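 Multiplexed cis-reporter assay in transiently transfected HepG2. 24 h treatment; RNA isolated, RT-PCR, labelled fragments resolved by CE. DMSO baseline.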

Assay [5] in a line: ATG_NRF2_ARE_CIS: Attagene CIS-FACTORIAL HepG2 Assay for human Nuclear Factor Erythroid 2 Related Factor 2 (NFR2) response to Antioxidant Response Elements (ARE) (AID 2282992).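 On AC50: reporter mRNA level measured by RT-PCR and capillary electrophoresis fluorescence.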 Conditions: HepG2 Attagene ARE/NRF2 reporter, transcription factor activity; actives raise or lower the signal. An outline of the steps: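 Endogenous transcription factor activity in human liver HepG2 cells is tracked via a cis-element-driven reporter within a multiplexed set. mRNA induction is read by RT-PCR and capillary electrophoresis after 24 h, with DMSO as baseline.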

The nature of assay [6]: ATG_Oct_MLP_CIS: Attagene CIS-FACTORIAL HepG2 Assay for human Octamer-Binding Transcription Factor (Oct) (AID 2282993). Conditions: HepG2 Attagene cis-factorial Oct reporter, mRNA; actives raise or lower the signal. A digest of the protocol: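 Multiplexed cis-reporter assay in human liver HepG2 cells, 24 h incubation. Reporter RNA amplified and labelled, then resolved by capillary electrophoresis; DMSO serves as negative control and baseline.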

The target in assay [7] is Nuclear receptor subfamily 1 group I member 2 (Homo sapiens) (UniProt O75469). As to the kind of experiment: ATG_PXR_TRANS: Attagene TRANS-FACTORIAL HepG2 Assay for human Pregnane X Receptor (PXR) (AID 2283008; active means hit-call score of the fitted dose curve at least 0.9, where 1 is the maximum). An outline of the steps:
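HepG2 transfected (FuGene 6) with GAL4-UAS reporter units + PXR-Gal4 chimera; dosed 24 h. Total RNA → oligo(dT) RT → PCR → 6-FAM primer extension → HpaI cut → CE. Gain-of-signal vs DMSO.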

Assay [8] has as its target Peroxisome proliferator-activated receptor gamma (Homo sapiens) (UniProt P37231). Nature of the assay: ATG_PPARg_TRANS: Attagene TRANS-FACTORIAL HepG2 Assay for human Peroxisome Proliferator-activated Receptor-gamma (PPARg) (AID 2283007; active means hit-call score of the fitted dose curve at least 0.9, where 1 is the maximum). A digest of the protocol: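 Human hepatoma HepG2, transient MRTU transfection, 24 h treatment. mRNA reporter signal by RT-PCR plus capillary electrophoresis, fluorescence detection; fitted for increase over DMSO negative control.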

Assay [9] has as its target human Peroxisome Proliferator-activated Receptor alpha (PPARa), PPARA (gene 5465) (UniProt Q07869). Nature of the assay: ATG_PPARa_TRANS: Attagene TRANS-FACTORIAL HepG2 Assay for human Peroxisome Proliferator-activated Receptor alpha (PPARa) (AID 2283001; active means hit-call score of the fitted dose curve at least 0.9, where 1 is the maximum). An outline of the steps: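 HepG2, transient MRTU transfection, 24 h treatment. RT-PCR → FAM labelling → capillary electrophoresis. Fit vs DMSO, positive direction.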

Assay [10] addresses human Peroxisome Proliferator-activated Receptor delta (PPARd), PPARD (gene 5467) (UniProt Q03181). Nature of the assay: ATG_PPARd_TRANS: Attagene TRANS-FACTORIAL HepG2 Assay for human Peroxisome Proliferator-activated Receptor delta (PPARd) (AID 2283002; active means hit-call score of the fitted dose curve at least 0.9, where 1 is the maximum). A digest of the protocol: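 HepG2 cells transiently transfected with GAL4-UAS multiplexed reporter units driven by exogenous chimeric NR-GAL4 proteins; 24 h compound exposure. Reporter mRNA measured by RT-PCR, 6-FAM primer extension, HpaI digestion and capillary electrophoresis; gain of signal fitted relative to DMSO.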

Assay [11] is described as follows: BSK_3C_TissueFactor: BioMAP Diversity Plus: 3C Assay for Tissue Factor Biomarker Activity (AID 2282997). Conditions: BioMAP 3C HUVEC, tissue factor biomarker readout; actives raise or lower the signal. An outline of the steps: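 In this endothelial system, HUVEC are treated for 24 h and Tissue Factor is assessed by ELISA, normalised to DMSO.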
Assay [12] is described as follows: BSK_3C_uPAR: BioMAP Diversity Plus: 3C Assay for Urokinase-type plasminogen activator receptor (uPAR) Biomarker Activity (AID 2282998). Conditions: BioMAP 3C HUVEC, uPAR biomarker ELISA; actives raise or lower the signal. A digest of the protocol:
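Dose primary human umbilical vein endothelial cells, incubate 24 h, measure cell-surface uPAR by ELISA, then fit the signal in both directions against the DMSO negative control.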

Assay [13] is described as follows: BSK_3C_VCAM1: BioMAP Diversity Plus: 3C Assay for Vascular cell adhesion molecule 1 (VCAM1) Biomarker Activity (AID 2282999). Conditions: BioMAP 3C HUVEC, VCAM1 ELISA, cytokine-stimulated; actives raise or lower the signal. An outline of the steps:
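HUVEC primary cells, 24 h compound exposure; VCAM-1 by ELISA; gain/loss of signal fitted bidirectionally vs DMSO baseline.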
(In general: An ELISA detects its analyte on a solid surface through an enzyme-linked reagent.)

A short description of assay [14]: BSK_4H_Eotaxin3: BioMAP Diversity Plus: 4H Assay for Eotaxin 3 Biomarker Activity (AID 2283000).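 On outcome: CCL26 protein level quantified by ELISA in parallel with SRB cytotoxicity check.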 Conditions: primary human endothelial cells (HUVEC); actives raise or lower the signal. A digest of the protocol: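 ELISA quantitation of CCL26 (Eotaxin-3) protein from chemically dosed human vascular endothelial cells at 24 h; increases and decreases both scored relative to DMSO-treated baseline.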

Read-out in assay [15]: Intercellular Adhesion Molecule 1 (ICAM1), ICAM1 (gene 3383)
Nature of the assay: BSK_3C_ICAM1: BioMAP Diversity Plus: 3C Assay for Intercellular Adhesion Molecule 1 (ICAM1) Biomarker Activity (AID 2283003). Conditions: primary human endothelial cells (HUVEC); actives raise or lower the signal. A digest of the protocol: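 ELISA readout of ICAM1 in human umbilical vein endothelial cells in the 3C system, taken 24 h post-dose. Gain or loss of signal versus DMSO was fitted in both directions, with SRB total-protein staining run in parallel.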

The nature of assay [16]: BSK_3C_Proliferation: Cell Proliferation Assessment in the BioMAP Diversity Plus: 3C Assay (AID 2283006). Conditions: primary human endothelial cells (HUVEC). An outline of the steps: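 Proliferation as total protein: sulforhodamine B (0.1%) stain of TCA-fixed subconfluent human umbilical vein endothelial cells, absorbance 560 nm, 48 h after dosing. Activity fitted in both directions against DMSO baseline.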

In assay [17] the target is human Retinoic Acid Receptor gamma (RARg), RARG (gene 5916) (UniProt P13631). As to the kind of experiment: ATG_RARg_TRANS: Attagene TRANS-FACTORIAL HepG2 Assay for human Retinoic Acid Receptor gamma (RARg) (AID 2283009; active means hit-call score of the fitted dose curve at least 0.9, where 1 is the maximum). A digest of the protocol:
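Transactivation of exogenous RARg-Gal4 fusion measured as reporter transcript induction after 24 h in transfected HepG2 cells. RNA reverse-transcribed, amplified, fluorescently labeled and resolved by capillary electrophoresis; increase relative to DMSO.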

Assay [18] concerns the target Cellular tumor antigen p53 (Homo sapiens) (UniProt P04637). As to the kind of experiment: ATG_p53_CIS: Attagene CIS-FACTORIAL HepG2 Assay for human p53 Transcription Factor (AID 2282994). Conditions: HepG2 p53 cis-element reporter, Attagene mRNA; actives raise or lower the signal. An outline of the steps:
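Steps: transfect HepG2 with multiplexed cis reporter constructs; dose chemicals 24 h; extract RNA, reverse-transcribe, PCR-amplify reporter sequences; FAM-label, HpaI-digest, resolve fragments by CE. Activity fitted both directions relative to DMSO.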

Inconclusive results are not listed. The source made the active and inactive calls. How the source made its calls, unless noted: active means hit-call score of the fitted dose curve at least 0.9, where 1 is the maximum; inactive means score below 0.9.

Sequence of human Peroxisome Proliferator-activated Receptor delta (PPARd), PPARD (gene 5467) (Q03181 whole entry, looked up, the tested form may be a part): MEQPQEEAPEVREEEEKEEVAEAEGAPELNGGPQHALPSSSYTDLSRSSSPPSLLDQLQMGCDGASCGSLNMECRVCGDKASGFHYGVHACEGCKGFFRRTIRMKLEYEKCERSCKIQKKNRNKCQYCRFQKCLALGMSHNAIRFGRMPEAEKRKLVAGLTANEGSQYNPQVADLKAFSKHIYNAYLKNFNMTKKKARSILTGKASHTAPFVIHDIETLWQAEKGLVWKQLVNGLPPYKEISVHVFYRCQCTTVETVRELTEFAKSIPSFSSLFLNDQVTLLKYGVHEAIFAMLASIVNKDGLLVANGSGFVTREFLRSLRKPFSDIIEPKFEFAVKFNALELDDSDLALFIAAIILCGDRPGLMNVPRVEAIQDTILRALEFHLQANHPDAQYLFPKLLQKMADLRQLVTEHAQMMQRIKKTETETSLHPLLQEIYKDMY
Sequence of Nuclear receptor subfamily 1 group I member 2 (Homo sapiens) (O75469 whole entry, looked up, the tested form may be a part): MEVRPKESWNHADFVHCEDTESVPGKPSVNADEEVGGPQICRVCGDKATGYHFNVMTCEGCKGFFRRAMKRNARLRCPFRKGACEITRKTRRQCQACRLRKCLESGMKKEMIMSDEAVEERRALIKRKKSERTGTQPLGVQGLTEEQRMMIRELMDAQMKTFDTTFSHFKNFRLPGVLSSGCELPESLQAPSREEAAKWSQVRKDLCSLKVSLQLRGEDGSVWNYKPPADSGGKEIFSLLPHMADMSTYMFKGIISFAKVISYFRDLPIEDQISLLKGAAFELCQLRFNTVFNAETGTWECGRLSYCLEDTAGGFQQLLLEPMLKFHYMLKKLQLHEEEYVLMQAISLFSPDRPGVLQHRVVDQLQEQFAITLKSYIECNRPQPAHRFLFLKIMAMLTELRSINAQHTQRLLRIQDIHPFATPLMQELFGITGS
Sequence of Transcriptional activator Myb (Homo sapiens) (P10242 whole entry, looked up): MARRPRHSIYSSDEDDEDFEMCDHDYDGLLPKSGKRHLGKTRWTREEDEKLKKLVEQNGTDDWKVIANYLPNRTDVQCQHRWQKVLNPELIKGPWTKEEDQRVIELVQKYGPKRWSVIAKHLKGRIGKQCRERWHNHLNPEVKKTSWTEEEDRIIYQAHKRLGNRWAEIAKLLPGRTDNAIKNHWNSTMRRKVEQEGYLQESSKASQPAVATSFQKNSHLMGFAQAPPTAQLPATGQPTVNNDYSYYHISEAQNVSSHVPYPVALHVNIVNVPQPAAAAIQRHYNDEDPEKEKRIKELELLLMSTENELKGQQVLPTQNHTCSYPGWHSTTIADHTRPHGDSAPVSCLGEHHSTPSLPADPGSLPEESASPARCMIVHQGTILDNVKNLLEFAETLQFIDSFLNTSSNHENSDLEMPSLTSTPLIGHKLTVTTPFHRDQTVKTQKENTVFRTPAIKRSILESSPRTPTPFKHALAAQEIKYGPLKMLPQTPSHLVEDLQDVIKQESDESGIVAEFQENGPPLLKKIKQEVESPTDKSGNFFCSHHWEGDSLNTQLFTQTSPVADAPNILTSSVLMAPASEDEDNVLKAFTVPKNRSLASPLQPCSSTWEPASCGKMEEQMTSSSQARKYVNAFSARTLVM
Sequence of Nuclear respiratory factor 1 (Homo sapiens) (Q16656 whole entry, looked up): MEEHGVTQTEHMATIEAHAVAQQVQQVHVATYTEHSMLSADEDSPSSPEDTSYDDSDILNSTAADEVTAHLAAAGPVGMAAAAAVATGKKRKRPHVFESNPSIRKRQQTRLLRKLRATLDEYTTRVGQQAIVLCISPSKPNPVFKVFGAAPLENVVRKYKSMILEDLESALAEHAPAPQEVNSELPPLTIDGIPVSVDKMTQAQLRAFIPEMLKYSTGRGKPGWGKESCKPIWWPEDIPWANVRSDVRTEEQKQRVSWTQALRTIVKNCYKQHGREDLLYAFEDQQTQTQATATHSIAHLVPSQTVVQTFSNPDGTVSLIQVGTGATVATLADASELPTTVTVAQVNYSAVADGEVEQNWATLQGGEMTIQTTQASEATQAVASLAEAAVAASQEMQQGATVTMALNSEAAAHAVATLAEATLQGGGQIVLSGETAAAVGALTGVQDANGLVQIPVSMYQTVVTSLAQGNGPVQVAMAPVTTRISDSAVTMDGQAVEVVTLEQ
Sequence of human Peroxisome Proliferator-activated Receptor alpha (PPARa), PPARA (gene 5465) (Q07869 whole entry, looked up): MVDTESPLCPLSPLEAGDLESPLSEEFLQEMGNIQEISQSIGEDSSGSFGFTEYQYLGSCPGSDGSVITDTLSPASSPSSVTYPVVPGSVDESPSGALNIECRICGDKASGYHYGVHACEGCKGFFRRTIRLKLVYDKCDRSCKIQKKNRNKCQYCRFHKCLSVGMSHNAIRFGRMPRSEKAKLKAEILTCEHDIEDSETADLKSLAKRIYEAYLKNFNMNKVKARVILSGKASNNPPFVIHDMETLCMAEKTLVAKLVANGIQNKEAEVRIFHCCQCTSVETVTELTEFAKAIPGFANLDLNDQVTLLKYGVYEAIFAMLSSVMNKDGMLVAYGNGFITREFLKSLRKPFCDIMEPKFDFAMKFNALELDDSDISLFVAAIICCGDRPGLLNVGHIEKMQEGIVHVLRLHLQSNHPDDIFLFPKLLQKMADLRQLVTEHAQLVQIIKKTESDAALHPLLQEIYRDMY
Sequence of Peroxisome proliferator-activated receptor gamma (Homo sapiens) (P37231 whole entry, looked up): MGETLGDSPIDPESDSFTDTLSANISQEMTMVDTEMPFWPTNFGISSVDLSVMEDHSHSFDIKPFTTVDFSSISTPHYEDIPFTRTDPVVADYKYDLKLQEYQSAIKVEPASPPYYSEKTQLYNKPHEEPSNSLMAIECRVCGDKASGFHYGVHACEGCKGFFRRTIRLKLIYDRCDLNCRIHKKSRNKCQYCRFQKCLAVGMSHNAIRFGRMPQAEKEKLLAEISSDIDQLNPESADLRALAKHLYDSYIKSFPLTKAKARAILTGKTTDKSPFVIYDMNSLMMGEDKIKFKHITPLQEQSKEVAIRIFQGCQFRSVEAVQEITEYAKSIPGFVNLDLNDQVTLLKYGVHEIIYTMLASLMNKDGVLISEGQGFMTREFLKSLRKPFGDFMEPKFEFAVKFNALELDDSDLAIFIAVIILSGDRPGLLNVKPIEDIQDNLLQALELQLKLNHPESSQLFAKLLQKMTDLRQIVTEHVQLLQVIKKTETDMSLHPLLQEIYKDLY
Sequence of Cellular tumor antigen p53 (Homo sapiens) (P04637 whole entry, looked up, the tested form may be a part): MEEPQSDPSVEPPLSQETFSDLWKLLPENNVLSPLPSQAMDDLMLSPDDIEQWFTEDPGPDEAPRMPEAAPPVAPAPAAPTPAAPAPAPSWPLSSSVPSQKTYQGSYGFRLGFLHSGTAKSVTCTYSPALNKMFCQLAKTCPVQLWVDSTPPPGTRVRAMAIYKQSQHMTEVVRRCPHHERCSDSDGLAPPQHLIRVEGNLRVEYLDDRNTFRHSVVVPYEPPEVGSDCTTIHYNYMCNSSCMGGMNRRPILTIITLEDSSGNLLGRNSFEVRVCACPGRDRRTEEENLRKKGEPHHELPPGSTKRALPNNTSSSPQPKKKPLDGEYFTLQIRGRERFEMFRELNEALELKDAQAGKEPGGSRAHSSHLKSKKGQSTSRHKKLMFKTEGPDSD
Sequence of human Retinoic Acid Receptor gamma (RARg), RARG (gene 5916) (P13631 whole entry, looked up, the tested form may be a part): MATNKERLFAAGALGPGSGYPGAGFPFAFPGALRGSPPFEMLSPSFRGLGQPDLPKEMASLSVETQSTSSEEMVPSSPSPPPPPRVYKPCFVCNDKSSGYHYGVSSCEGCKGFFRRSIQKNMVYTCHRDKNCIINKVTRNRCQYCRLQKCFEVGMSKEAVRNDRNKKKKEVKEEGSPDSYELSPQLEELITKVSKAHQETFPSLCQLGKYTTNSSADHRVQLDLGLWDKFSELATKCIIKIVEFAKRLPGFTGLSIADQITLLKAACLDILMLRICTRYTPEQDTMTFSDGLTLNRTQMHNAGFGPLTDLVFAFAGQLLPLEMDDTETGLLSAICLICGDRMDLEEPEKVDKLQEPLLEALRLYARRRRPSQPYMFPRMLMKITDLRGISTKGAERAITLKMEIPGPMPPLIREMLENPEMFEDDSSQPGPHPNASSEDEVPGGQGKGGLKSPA

For `Cc1cc(C)c(C(=O)P(=O)(c2ccccc2)c2ccccc2)c(C)c1`, the AC50 in [1] was 62.4 µM (active); in assay [3], 55.2 µM (active); in assay [5], 4.78 µM (active); in assay [7] it was 0.0576 µM (active). For the same molecule, the outcome in assay [2], in assay [4] and in assay [6] was inactive.

As to `Nc1ccc(Sc2ccc(N)cc2)cc1`, the outcome in assay [1], in assay [2], in [3] and in [6] was inactive. Moreover, the AC50 was 50.4 µM (active) in [5], 57.1 µM (active) in assay [8] and 50.6 µM (active) in assay [7].

As to `CCOC(=O)c1ccccc1N`, the result in assay [1], in [2], in [3], in assay [5], in assay [6] and in assay [9] was inactive. Further, the molecule was called inactive in assay [8] and in assay [7].

Consider `CC(=O)c1ccc(-c2ccccc2)cc1`, for which the molecule was classed as inactive in [1], in assay [2], in [3], in assay [4], in assay [5] and in [6]. The result in [9], in assay [10] and in assay [8] was inactive. Moreover, in assay [7], the AC50 is 24.7 µM (active).

Consider `Cc1ccc2c(c1N)C(=O)c1ccccc1C2=O`, for which the outcome in [1], in [2], in [3], in assay [6], in assay [13] and in [9] was inactive. Further, the outcome in [10], in [15], in assay [16] and in assay [8] was inactive. The AC50 in assay [4] was 25.4 µM (active); in [5], 42.4 µM (active); in assay [11], 20 µM (active); in assay [12] it was 3.89 µM (active); in assay [14], 9.4 µM (active); in assay [7], 2.89 µM (active).

As for `O=C(O)C=CC(F)(C(F)(F)F)C(F)(F)F`, the molecule was classed as inactive in [1], in assay [2], in [3], in assay [4], in assay [5] and in assay [6]. In addition, the result in [11], in [12], in assay [13], in assay [14], in [9] and in [10] was inactive. The outcome in assay [15], in assay [16], in [8], in [7] and in assay [17] was inactive.

With `CCOS(=O)(=O)OCC`, the molecule was classed as inactive in [1], in assay [2], in [3], in assay [5], in [6] and in [18]. The outcome in assay [11], in assay [12], in assay [13], in assay [14], in assay [9] and in [10] was inactive. Also, the outcome in assay [15] and in assay [16] was inactive.

The AC50 is the concentration giving half of the maximal activity seen.

For the origin of these results see PubChem BioAssay (EPA / NIEHS).
